Measurements reported in PubChem BioAssay (Tox21).
Unmarked numbers belong to inactive results. Calls follow the shape of the dose curve; as a rule, active = well fitted activation curve with a large enough effect in the repeat runs; inconclusive = weak or mixed curves; inactive = flat fitted curve, though single readings scatter.
% is scaled to controls: 0 for no effect and ±100 for the full control effect.

Each compound was assayed against KiSS-1 receptor (Homo sapiens) (UniProt Q969F8) (assay: Human kisspeptin (KISS1R) small molecule agonists, calcium flux assay in KISS1R-HEK293 cells (AID 1920064)). Settings: KISS1R-HEK293, calcium flux fluorescence, agonist; series mostly up to 76.8 µM; activation: at the top concentration.
Chain of KiSS-1 receptor (Homo sapiens) (Q969F8 whole entry, looked up): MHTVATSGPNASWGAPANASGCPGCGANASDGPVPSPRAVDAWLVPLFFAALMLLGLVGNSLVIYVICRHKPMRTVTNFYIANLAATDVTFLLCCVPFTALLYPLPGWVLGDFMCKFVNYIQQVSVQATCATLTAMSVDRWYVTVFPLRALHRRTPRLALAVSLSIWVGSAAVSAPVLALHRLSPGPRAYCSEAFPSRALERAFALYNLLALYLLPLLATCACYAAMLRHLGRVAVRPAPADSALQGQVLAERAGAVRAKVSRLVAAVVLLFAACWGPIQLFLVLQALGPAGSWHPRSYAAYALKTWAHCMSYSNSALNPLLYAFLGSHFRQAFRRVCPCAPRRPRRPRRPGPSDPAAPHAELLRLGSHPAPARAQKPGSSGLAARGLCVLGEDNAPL
Description: National Center for Advancing Translational Sciences [NCATS]
Division of Preclinical Innovation [DPI]
U.S. Environmental Protection Agency [EPA]
National Institutes of Environmental Health Sciences [NIEHS]
National Toxicology Program [NTP]
U.S. Food and Drug Administration [FDA]
Kisspeptin and its receptor KISS1R play key roles in mammalian reproduction due to their involvement in the onset of puberty and control of the hypothalamic-pituitary-gonadal axis such as regulates GnRH release from the hypothalamus. The kisspeptin/KISS1R system also plays a direct role in peripheral organs (including the ovary, testis, uterus, and placenta) and is implicated in reproductive diseases such as miscarriage and polycystic ovary syndrome (PCOS). Abnormal KISS1R activity is associated with abnormal puberty, infertility, endometriosis, and hormone-dependent tumors. The KISS1 receptor (KISS1R, also called GPR54), a G-protein-coupled receptor (GPCR), acts (through phospholipase C) to increase intracellular inositol trisphosphate and then release intracellular calcium stores. Cell-based KISS1R-HEK293 assay is using HEK293 cells that have been genetically engineered to express the human KISS1R, which activity can be measured by calcium signaling. A compound/drug can activate (agonist) KISS1R that can be monitored by levels of intracellular calcium.
KISS1R-HEK293 cells developed by Codex Corp contain human KISS1R gene, which was stably integrated into HEK 293 cells. The compound activation can be detected by fluorescence intensity via calcium flux assay. This cell line has been used to screen the Tox21 10K compound library to identify agonists of KISS1R.
KISS1R-Hek293 cells were dispensed at 1500 cells/4uL/well in 1536-well black wall/clear bottom plates using a multidrop dispenser. After the assay plates were incubated at a 37 C/5% CO2 incubator for 18 hours, 4 microL of Calcium Dye Solution was added to each well. The plates were incubated at 37 C for 1 hour. And then 23 nL of compounds dissolved in DMSO, positive controls, or DMSO only was transferred to the assay plate by a pin tool station. The fluorescence intensity in the plates was measured using FDSS 7000EX kinetic plate reader with a filter set of Ex/Em=480/540 for 3 min at 1 sec intervals. Each test compound was measured at 15 concentrations and in triplicates.
For `CC(C)CCCCCCOC(=O)c1ccc(C(=O)OCCCCCCC(C)C)c(C(=O)OCCCCCCC(C)C)c1`, the “activation” value was -1.35%. `COc1cc2c3cc1Oc1cc(ccc1O)C[C@@H]1c4c(cc(OC)c(O)c4Oc4ccc(cc4)C[C@@H]3N(C)CC2)CC[N+]1(C)C` was tested, and the “activation” value was -0.121% [at 35.3 µM]. For `Cc1ccc(N(CCO)CCO)cc1`, the “activation” value was -2.43%. In the case of `CCCCCCCCCCCCCCN(CCO)CCO`, the “activation” value is reported as -3.01%. `O=C(O)c1cccc(N(Cc2cccnc2)c2ccc(OC(F)F)c(OC(F)F)c2)c1` was tested, and the “activation” value was 0.709%. For `CCn1ccnc1CC1COc2ccccc2O1` (stereo not given), the “activation” value was -1.05% [at 35.3 µM]. With `CCCCCCCCC(C)=O` the “activation” value was -1.59%. For `COC(=O)N/N=C/c1c[n+]([O-])c2ccccc2[n+]1[O-]`, the “activation” value was 0% [at 35.3 µM]. `CC(C)CCCCCCOC(=O)CCCCC(=O)OCCCCCCC(C)C` was tested, and the “activation” value was -0.937%. For `CCCN(CCC)C(=O)C(CCC(=O)O)NC(=O)c1ccccc1` (stereo not given), the “activation” value was -0.59% [at 35.3 µM]. `O=c1[nH]c(=O)n([C@H]2O[C@H](CO)[C@@H](O)[C@@H]2O)cc1/C=C\Br` was tested, and the “activation” value was 0.347% [at 35.3 µM]. In the case of `CN(C)CCc1c[nH]c2ccc(CS(=O)(=O)N3CCCC3)cc12`, the “activation” value is reported as -0.863% [at 35.3 µM]. In the case of `O=C(O)c1ccc2cc(O)ccc2c1`, the “activation” value is reported as 17.8%. `O=C(O)Cc1ccccc1Oc1ccc(Cl)cc1Cl` was tested, and the “activation” value was 12% [at 35.3 µM]. In the case of `CN(C)c1ccc(C(c2ccccc2)c2ccc(N(C)C)cc2)cc1`, the “activation” value is reported as 1.14%. In the case of `Nc1c2c(nc3c1CCC3)CCCC2`, the “activation” value is reported as 7.22% [at 35.3 µM]. `Cc1cc(NS(=O)(=O)c2ccc(N)cc2)nc(C)n1` was tested, and the “activation” value was -1.03% [at 35.3 µM]. For `C[C@@H]1O[C@@H](O[C@@H]2[C@@H](O)[C@H](OCCc3ccc(O)c(O)c3)O[C@H](CO[C@@H]3O[C@H](CO)[C@@H](O)[C@H](O)[C@H]3O)[C@H]2OC(=O)/C=C/c2ccc(O)c(O)c2)[C@H](O)[C@H](O)[C@H]1O`, the “activation” value was 0.0994%. `COCCOCCOCCOC` was tested, and the “activation” value was 0.252%. In the case of `C=CCOc1c(Br)cc(Br)cc1Br`, the “activation” value is reported as -1.22%. With `CC(=O)Nc1cc(S(=O)(=O)O)cc2cc(S(=O)(=O)O)c(N=Nc3ccccc3)c(O)c12` the “activation” value was -2.51%. `CCCCCCCCCCCCCCBr` was tested, and the “activation” value was -0.0218%. For `CCOC(=O)OCC/C(SC(=O)OCC)=C(\C)N(C=O)Cc1cnc(C)nc1N`, the “activation” value was -0.749% [at 35.3 µM]. In the case of `CC(C(=O)O)c1ccc(/C=C2\CCCCC2=O)cc1` (stereo not given), the “activation” value is reported as 0.195% [at 35.3 µM]. With `OCCN(CCO)CCN(CCO)CCO` the “activation” value was -1.47%. In the case of `CCC(Cc1ccccc1)(C(=O)c1ccc(N2CCOCC2)cc1)N(C)C` (stereo not given), the “activation” value is reported as 2.01%. For `CC(C)c1ccc(C(=O)N=C(N)N)cc1S(C)(=O)=O`, the “activation” value was 1.99% [at 35.3 µM]. For `CCO[Si](CC)(OCC)OCC`, the “activation” value was 0.676%. In the case of `CNCCc1ccccn1`, the “activation” value is reported as 1.1% [at 35.3 µM]. For `Cc1cc(NC(=O)C2=C(O)c3ccccc3S(=O)(=O)N2C)no1`, the “activation” value was -1.49% [at 35.3 µM]. `CC/C=C(\C)C=O` was tested, and the “activation” value was 0.505%. For `CCC(C)COC(=O)CC(C)C` (stereo not given), the “activation” value was -0.315%. With `COCCO` the “activation” value was -2.52%. In the case of `COc1ccccc1OCC(O)COC(N)=O` (stereo not given), the “activation” value is reported as 0.148% [at 35.3 µM]. `CN1CCCC(n2nc(Cc3ccc(Cl)cc3)c3ccccc3c2=O)CC1` (stereo not given) was tested, and the “activation” value was 9.04% [at 35.3 µM]. With `CCN1CCCC1CNC(=O)c1cc(S(N)(=O)=O)ccc1OC` (stereo not given) the “activation” value was 0.94%. In the case of `Cc1cccc2sc(N)nc12`, the “activation” value is reported as 0.605%. `C=CC(=O)OCC(CO)(COCC(COC(=O)C=C)(COC(=O)C=C)COC(=O)C=C)COC(=O)C=C` was tested, and the “activation” value was 0.0091%. With `CC(=O)Oc1cc2c(s1)CCN(C(C(=O)C1CC1)c1ccccc1F)C2` (stereo not given) the “activation” value was -0.133% [at 35.3 µM]. `CC(C)(C)NCC(O)COc1cccc2c1CCC(=O)N2` (stereo not given) was tested, and the “activation” value was 0.147% [at 35.3 µM].
